Results reported in PubChem BioAssay.
Active and inactive are the calls of the source. Cut-off read from the data, not from the text of the source, unless noted: active = inhibition above about 80%; inactive = the rest.

Columns and labels:
[1] = LFS_MB_P medulloblastoma growth inhibition, cell-based, chromothripsis tumors, cisplatin or BGB combos (AID 1671449); conditions: LFS_MB_P medulloblastoma cells;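 note: cells exposed for 96 hours; 0% = vehicle DMSO and 100% = killing by high DMSO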
[2] = HDN33 neuroblastoma growth inhibition, cell-based, chromothripsis tumors, cisplatin or BGB combos (AID 1671450); conditions: HDN33 neuroblastoma cells, stronger effect = higher value;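 note: cells exposed to compound for four days; 0% = vehicle DMSO and 100% = cell killing by high DMSO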
[3] = ICB984 medulloblastoma cell growth inhibition, synergistic combos for chromothripsis tumors, cisplatin or BGB combos (AID 1671451; call rule not given here;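 note: cells exposed for 96 hours before readout; 0% = vehicle DMSO and 100% = killing by high DMSO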); conditions: ICB984 medulloblastoma cells, drug combinations, stronger effect = higher value
[4] = LFS_MB_1R medulloblastoma cell growth inhibition, synergistic combos for chromothripsis tumors, cisplatin or BGB combos (AID 1671452); conditions: LFS_MB_1R medulloblastoma cells, stronger effect = higher value;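 note: cells exposed for 96 hours before readout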
[5] = HTB85 osteosarcoma cell growth inhibition, synergistic combos for chromothripsis tumors, BGB or cisplatin IC20 combos (AID 1671453); conditions: HTB85 osteosarcoma cells, drug combinations, stronger effect = higher value;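 note: cells exposed for 96 hours before readout; 0% = vehicle DMSO and 100% = high DMSO killing control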
[6] = CRL2098 osteosarcoma cell growth inhibition, synergistic combos for chromothripsis tumors, BGB or cisplatin IC20 combos (AID 1671454); conditions: CRL2098 osteosarcoma cells, drug combinations, stronger effect = higher value;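 note: cells exposed for 96 h before readout; 0% = vehicle DMSO and 100% = killing by high DMSO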
[7] = HD-MB03 medulloblastoma cell growth inhibition, synergistic combos for chromothripsis tumors, BGB or cisplatin IC20 combos (AID 1671455; in the data active = inhibition above about 83%;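 note: 0% = vehicle DMSO and 100% = high DMSO as cytotoxic control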); conditions: HD-MB03 medulloblastoma cells, stronger effect = higher value
[8] = UWB1.289 ovarian carcinoma cell growth inhibition, synergistic combos for chromothripsis tumors, BGB or cisplatin combos (AID 1671456); conditions: UWB1.289 ovarian carcinoma cells, stronger effect = higher value;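 note: cells exposed to compound for four days; 0% = vehicle DMSO and 100% = killing by high DMSO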
[9] = LFS_MB_2R medulloblastoma cell growth inhibition, synergistic combos for chromothripsis tumors, cisplatin combos (AID 1671457); conditions: LFS_MB_2R medulloblastoma cells, stronger effect = higher value;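 note: cells exposed to compound for four days before readout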
[10] = MDA-MB-436 breast carcinoma cell growth inhibition, synergistic combos for chromothripsis tumors, BGB or cisplatin combos (AID 1671458; call rule not given here;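 note: cells exposed for 96 hours; 0% = vehicle DMSO and 100% = killing by high DMSO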); conditions: MDA-MB-436 breast carcinoma growth inhibition, drug combinations, stronger effect = higher value
[11] = UWB1.289_BRCA1 ovarian cancer growth, cell-based, BGB or cisplatin combinations (AID 1671459); conditions: UWB1.289 BRCA1 ovarian carcinoma, drug combinations, stronger effect = higher value
[12] = human astrocyte viability loss, single and combined drugs, cytotoxicity control for chromothriptic childhood tumor combination screen, cell-based, BGB or cisplatin IC20 combos (AID 1671460); conditions: Human astrocytes, drug combinations, stronger effect = higher value;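 note: cells exposed to compounds for 96 hours before viability readout; 0% = vehicle and 100% = killing control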
[13] = growth inhibition of BT084 medulloblastoma cells, cell-based, ICGC_MB145, cisplatin and BGB IC40 combos (AID 1671461); conditions: drug combinations, stronger effect = higher value;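 note: cells exposed to drugs for 96 hours; 0% = vehicle DMSO and 100% = high DMSO full killing control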
[14] = growth inhibition of RCMB18 medulloblastoma cells, cell-based, cisplatin and BGB IC40 combos (AID 1671462); conditions: stronger effect = higher value;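 note: cells exposed to compound for four days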
[15] = growth inhibition of CRL1545 osteosarcoma cells, cell-based, cisplatin and BGB IC20 combos (AID 1671464); conditions: stronger effect = higher value;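 note: cells exposed to compound for 96 hours before readout; 0% = vehicle DMSO and 100% = high DMSO killing control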
[16] = measured here: combination with BGB IC40, at 0.05 µM
[17] = measured here: with BGB IC20 combination, at 0.5 µM
[18] = measured here: with cisplatin IC20 combination, at 0.5 µM
[19] = measured here: combination with cisplatin, at 0.5 µM
[20] = measured here: combination with cisplatin, at 5 µM

Structure (SMILES): COc1ccc(-c2nc(-c3cc(C(F)(F)F)cc(C(F)(F)F)c3)n(Cc3ccc(C(N)=O)cc3)c2-c2ccc(OC)cc2)cc1
- inhibition ([1]; at 0.5 µM, stronger effect = higher value): -25% (inactive)
- inhibition ([1]; measured here: combination with BGB IC20, at 0.005 µM): -26.9%
- inhibition ([1]; measured here: combination with BGB IC40, at 0.005 µM): -58.7%
- inhibition [1, 16]: -38.9%
- inhibition ([1]; measured here: combination with cisplatin, at 0.5 µM, stronger effect = higher value): -39.3%
- inhibition ([1]; measured here: combination with cisplatin, at 5 µM, stronger effect = higher value): -39.4%
- inhibition ([2]; BGB combo, at 5 µM): -37.8%
- inhibition ([2]; at 0.5 µM): 0.84% (inactive)
- inhibition ([2]; cisplatin combo, at 5 µM): -22.8%
- inhibition [2, 17]: 36.9%
- inhibition [2, 18]: -4.78%
- inhibition ([2]; single agent, at 5 µM): -31.8%
- inhibition ([3]; BGB IC20 combo, at 0.005 µM): -2.07%
- inhibition ([3]; BGB IC40 combo, at 0.005 µM): -30.8%
- inhibition ([3]; BGB IC40 combo, at 0.05 µM): -25.1%
- inhibition ([3]; at 0.5 µM): -9.24% (inactive)
- inhibition ([3]; cisplatin combo, at 0.05 µM): -31.6%
- inhibition ([3]; cisplatin combo, at 0.5 µM): -14.1%
- inhibition ([3]; cisplatin combo, at 5 µM): -32.9%
- inhibition ([3]; measured here: 5 uM single agent, at 5 µM): -2.84%
- inhibition ([4]; at 0.5 µM): -33.2% (inactive)
- inhibition [4, 16]: -28.8%
- inhibition [4, 19]: -57.5%
- inhibition [4, 20]: -46.5%
- inhibition ([5]; at 0.5 µM): -24.2% (inactive)
- inhibition ([5]; measured here: with BGB IC20, at 0.5 µM): -10.5%
- inhibition ([5]; measured here: with BGB IC20, at 5 µM): -7.08%
- inhibition ([5]; measured here: with cisplatin IC20, at 0.5 µM): -32.4%
- inhibition ([5]; measured here: with cisplatin IC20, at 5 µM): -14.9%
- inhibition ([5]; single agent, at 5 µM): 13.9%
- inhibition ([6]; at 0.5 µM): -66.2% (inactive)
- inhibition ([6]; measured here: combination with BGB at IC20, at 0.5 µM): -72.7%
- inhibition ([6]; measured here: combination with cisplatin at IC20, at 0.5 µM): -56.3%
- inhibition ([7]; at 0.5 µM): -5.54% (inactive)
- inhibition ([7]; measured here: combo with BGB at IC20, at 0.5 µM): -5.38%
- inhibition ([7]; measured here: combo with cisplatin at IC20, at 0.5 µM): 0.332%
- inhibition ([8]; at 0.5 µM): -10.7% (inactive)
- inhibition ([8]; measured here: inhibition with BGB combination, at 0.05 µM): -23.7%
- inhibition ([8]; measured here: inhibition with cisplatin combination, at 0.05 µM): -19.3%
- inhibition ([9]; at 0.5 µM): -16.7% (inactive)
- inhibition [9, 19]: -7.64%
- inhibition [9, 20]: -13.3%
- inhibition ([10]; at 0.5 µM): -7.79% (inactive)
- inhibition ([10]; measured here: BGB combination, at 0.5 µM): -10.8%
- inhibition ([10]; measured here: BGB combination, at 5 µM): -8.02%
- inhibition ([10]; measured here: cisplatin combination, at 0.5 µM): -12.9%
- inhibition ([10]; measured here: cisplatin combination, at 5 µM): -13.3%
- inhibition ([11]; BGB combination, concentration series, at 5 µM): 4.42%
- inhibition ([11]; at 0.5 µM): -9.42% (inactive)
- inhibition ([11]; cisplatin combination, concentration series, at 5 µM): 7.4%
- inhibition ([12]; at 0.5 µM): 5.71% (inactive)
- inhibition ([12]; measured here: combo with BGB IC20, at 0.5 µM): 1.56%
- inhibition ([12]; measured here: combo with cisplatin IC20, at 0.5 µM): 6.54%
- inhibition ([13]; at 0.5 µM): -7.83% (inactive)
- inhibition ([13]; cisplatin combination, at 0.5 µM): -5.41%
- inhibition ([13]; cisplatin combination, at 5 µM): -208%
- inhibition ([13]; measured here: BGB IC40 combination 0.05 uM, at 0.05 µM): -36.9%
- inhibition ([13]; single agent, at 5 µM): -5.53%
- inhibition ([14]; at 0.5 µM): -23% (inactive)
- inhibition ([14]; cisplatin combo, at 5 µM): -55.8%
- inhibition ([14]; measured here: BGB IC40 combination, at 0.05 µM): -13.9%
- inhibition [14, 19]: -29.4%
- inhibition ([14]; single agent, at 5 µM): -12.6%
- inhibition ([15]; at 0.5 µM): 21.1% (inactive)
- inhibition [15, 17]: -22.6%
- inhibition [15, 18]: 42.1%
- inhibition ([15]; single agent, at 0.05 µM): -21.9%
- inhibition ([15]; single agent, at 5 µM): -24.7%
